Several values for one entry are separate records, joined by “and”; a condition that tells them apart may be missing. Identical values can stand only once. Like-named read-outs stand apart in the source and are kept apart here.
Legend:
ERK4 = test system: T1, ERK4; conditions: concentration: 1 μM, replicates: in singlicate; n = 1
T1 construct: gene MAPK4

ERK5 = test system: T2, ERK5; conditions: concentration: 1 μM, replicates: in singlicate; n = 1
T2 construct: gene MAPK7

ERK8 = test system: T3, ERK8; conditions: concentration: 1 μM, replicates: in singlicate, n = 1
T3 construct: gene MAPK15

ERN1 = conditions: concentration: 1 μM, replicates: in singlicate; n = 1
FAK = test system: T4, FAK; conditions: concentration: 1 μM, replicates: in singlicate; n = 1
T4 construct: gene PTK2

FER = conditions: concentration: 1 μM, replicates: in singlicate, n = 1
FES = conditions: concentration: 1 μM, replicates: in singlicate, n = 1
FGFR1 = conditions: concentration: 1 μM, replicates: in singlicate; n = 1
FGFR2 = conditions: concentration: 1 μM, replicates: in singlicate; n = 1
FGFR3 = conditions: concentration: 1 μM, replicates: in singlicate, n = 1
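Also: KINOMEscan kinase panel screen.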

| SMILES | %Inh (ERK4) | %Inh (ERK5) | %Inh (ERK8; 1 µM) | %Inh (ERN1) | %Inh (FAK) | %Inh (FER; 1 µM) | %Inh (FES; 1 µM) | %Inh (FGFR1) | %Inh (FGFR2) | %Inh (FGFR3; 1 µM) | %Inh (ERK8) | %Inh (FER) | %Inh (FES) | %Inh (FGFR3) |
| --- | --- | --- | --- | --- | --- | --- | --- | --- | --- | --- | --- | --- | --- | --- |
| COc1ccc(-c2nc3n(c2-c2ccncc2)CCC3)cc1 [SKF-104493] | 0% | 0% | 6% and 11% | 0% | 0% | 0% and 33% | 10% and 0% | 0% | 0% | 0% and 9% |  |  |  |  |
| Cl.Cn1ccc(-c2cccc(Nc3ccnc4cc(-c5nccs5)ccc34)c2)n1 [GW525701] | 9% | 0% |  | 0% | 0% |  |  | 0% | 0% |  | 0% | 8% | 22% | 11% |
| COc1ccc(Nc2nccc(N3CCC(NC(=O)c4cccc(NC(C)=O)c4)C3)n2)cc1 (stereo not shown) [GSK1379732] | 7% | 0% |  | 0% | 0% |  |  | 0% | 37% |  | 5% | 12% | 0% | 19% |
| CS(=O)(=O)CCNCc1nc(-c2ccc3ncnc(Nc4ccc(OCc5cccc(F)c5)c(Cl)c4)c3c2)cs1.Cl [GW583340] | 45% | 5% |  | 10% | 0% |  |  | 0% | 0% |  | 0% | 3% | 0% | 0% |
| C[C@H]1CC[C@@H](C(=O)Nc2ccccc2)CN1c1cc(-c2ccc3c(N)n[nH]c3c2)nc(N)n1 [GSK2283293] | 29% | 0% |  | 0% | 0% |  |  | 0% | 5% |  | 0% | 3% | 9% | 0% |
| FC(F)(F)c1ccc(-c2cc(-c3c[nH]nc3-c3ccccn3)ccn2)cc1 [GW599550] | 0% | 0% |  | 0% | 0% |  |  | 5% | 0% |  | 0% | 32% | 0% | 4% |
| CCn1c(-c2ccncc2)nc2cnccc21 [SB-735216] | 3% | 8% |  | 5% | 9% |  |  | 0% | 0% |  | 0% | 0% | 3% | 17% |
| Fc1ccc(Nc2nccc(-c3c(-c4ccc(Cl)cc4)nn4ncccc34)n2)cc1F [GW829058] | 23% | 0% |  | 48% | 17% |  |  | 13% | 15% |  | 0% | 9% | 19% | 9% |
| CNc1nccc(-c2c(-c3ccc(F)cc3)ncn2C2CCN(C)CC2)n1 [SB-222903] | 0% | 9% |  | 0% | 43% |  |  | 0% | 0% |  | 6% | 0% | 0% | 0% |
| N#Cc1ccc(Oc2ccc(Nc3ncnc4cc[nH]c34)cc2Cl)cc1 | 17% | 20% |  | 8% | 8% |  |  | 9% | 1% |  | 12% | 0% | 17% | 8% |
| CSc1nn2c(=O)cc(N3CCOCC3)nc2n1Cc1cccc(Cl)c1Cl [GSK2347225] | 21% | 0% |  | 9% | 0% |  |  | 6% | 17% |  | 0% | 44% | 13% | 17% |
| Cl.c1ccc(Cn2ccc3cc(Nc4ncnc5ccccc45)ccc32)cc1 [GW275568] | 46% | 7% |  | 0% | 0% |  |  | 0% | 0% |  | 0% | 17% | 15% | 28% |
| Nc1nccc2scc(-c3ccc4c(c3)CCN4C(=O)Cc3cc(F)ccc3F)c12 [GSK2587663] | 0% | 0% |  | 2% | 0% |  |  | 0% | 1% |  | 14% | 26% | 18% | 9% |
| FC(F)(F)c1cc(Nc2nccc(-c3c(-c4ccc(Cl)cc4)nn4ncccc34)n2)ccc1Cl [GW829351] | 0% | 0% |  | 0% | 0% |  |  | 0% | 0% |  | 0% | 0% | 0% | 0% |
| O=c1cc(N2CCOCC2)nc2n(Cc3cccc(Cl)c3)ccn12 [GSK2296823] | 7% | 0% |  | 0% | 0% |  |  | 0% | 14% |  | 38% | 3% | 0% | 24% |
| c1ccc(-c2ccc3c(-c4ccnc(Nc5ccc6c(c5)OCCO6)n4)cnn3n2)cc1 [GW818941] | 0% | 0% |  | 0% | 6% |  |  | 18% | 0% |  | 92.7% | 23% | 0% | 15% |

| SMILES | %Inh (ERK4) | %Inh (ERK5) | %Inh (ERK8; 1 µM) | %Inh (ERN1) | %Inh (FAK) | %Inh (FER; 1 µM) | %Inh (FES; 1 µM) | %Inh (FGFR1) | %Inh (FGFR2) | %Inh (FGFR3; 1 µM) | %Inh (ERK8) | %Inh (FER) | %Inh (FES) | %Inh (FGFR3) |
| --- | --- | --- | --- | --- | --- | --- | --- | --- | --- | --- | --- | --- | --- | --- |
| Cc1ccc(C)c(NC(=O)NCCNc2ccnc(Nc3ccc(F)cc3)n2)c1 [GSK1379878] | 17% | 98.4% |  | 0% | 0% |  |  | 0% | 14% |  | 0% | 17% | 0% | 0% |
| Cc1cc(N2CCC(NS(=O)(=O)c3ccc(F)cc3)CC2)nc(Nc2cccc(C#N)c2)n1.O=C(O)C(F)(F)F [GSK1653537] | 0% | 0% |  | 0% | 0% |  |  | 6% | 0% |  | 31% | 18% | 26% | 16% |
| Clc1cc(Nc2ncnc3cc[nH]c23)ccc1OCc1ccccn1 | 27% | 13% |  | 47% | 8% |  |  | 5% | 8% |  | 6% | 1% | 22% | 17% |
| Cc1ccc(O)cc1Nc1cc(C(F)(F)F)nc2ccc(-c3ccncc3)cc12 [GW630823] | 5% | 9% |  | 0% | 3% |  |  | 0% | 4% |  | 7% | 1% | 6% | 0% |
| Fc1cccc(COc2ccc(Nc3ncnc4cc[nH]c34)cc2Cl)c1 | 9% | 0% |  | 35% | 11% |  |  | 14% | 8% |  | 7% | 31% | 21% | 10% |
| Nc1nc(-c2ccccn2)c(-c2ccnc3ccccc23)s1 [GW548057] | 31% | 4% |  | 14% | 0% |  |  | 0% | 0% |  | 0% | 8% | 0% | 16% |
| Oc1ccc2ncnc(Nc3ccc(OCc4ccccc4)cc3)c2c1 [GI262866] | 0% | 0% |  | 19% | 0% |  |  | 0% | 0% |  | 57% | 0% | 0% | 0% |
| Cn1ccc2ncnc(Nc3ccc(Oc4cccc(Cl)c4)c(Cl)c3)c21 | 25% | 22% |  | 48% | 0% |  |  | 1% | 6% |  | 0% | 0% | 8% | 1% |
| Fc1cccc(COc2ccc(Nc3ncnc4sc(-c5ccc[nH]5)cc34)cc2Cl)c1 [GW707818] | 51% | 6% |  | 10% | 0% |  |  | 0% | 0% |  | 0% | 12% | 0% | 6% |
| CS(=O)(=O)CCNCc1ccc(-c2ccc3ncnc(Nc4ccc(OCc5ccccc5)c(Cl)c4)c3c2)o1.Cl [GW574783] | 0% | 0% |  | 0% | 11% |  |  | 0% | 0% |  | 15% | 14% | 0% | 12% |
| CCCc1ccc(S(=O)(=O)NC2CCN(c3ccnc(Nc4ccc(OC)cc4)n3)C2)cc1 (stereo not shown) [GSK1379737] | 17% | 0% |  | 0% | 0% |  |  | 0% | 0% |  | 0% | 12% | 0% | 0% |
| CSc1ccc(NC2=C(c3ccccc3Cl)C(=O)NC2=O)cc1 [SB-342411] | 9% | 0% |  | 9% | 0% |  |  | 11% | 4% |  | 0% | 5% | 0% | 26% |
| Clc1cccc(-c2nc(Nc3ccncc3)c3ccccc3n2)c1 [GW873004] | 0% | 0% |  | 0% | 11% |  |  | 37% | 11% |  | 23% | 16% | 16% | 0% |
| Cn1cc(-c2ccc3c(c2)CCN3C(=O)Cc2cccc(C(F)(F)F)c2)c2c(N)ncnc21 [GSK2606414] | 7% | 0% |  | 21% | 0% |  |  | 20% | 0% |  | 23% | 0% | 0% | 0% |
| O=C(Nc1ccccc1)Nc1ccc(Oc2ccc3nccn3n2)cc1 | 0% | 1% |  | 100% | 0% |  |  | 0% | 8% |  | 14% | 0% | 0% | 15% |
